Measured values reported in the supplement of paper PMC10981050.
“And” between values parts separate entries of the source, which are not always exact repeats. Equal entries are not always repeated. Structures can show the parent of a compound that is named as a salt.

Columns and labels:
Test in all cases: cell viability relative to vehicle control; higher = less cytotoxic
Conditions in all cases: 10 µM
K562 = test system: K562
How it was run: (§1)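 CRISPR-edited SRSF2 P95 mutant and isogenic wild-type clones of four leukaemia lines were screened against Selleck bioactive, kinase and epigenetic probe libraries, with identity-inconsistent compounds removed. Compounds were acoustically dispensed into 384-well plates at a single 10 µM dose, with 2000 cells in 50 µL medium per well. After 48 h, supernatant was removed and CellTiter-Glo luminescence was read. Viability was expressed as percent of the on-plate DMSO vehicle control, analysed in Genedata Screener.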

MARIMO = test system: MARIMO
How it was run: as §1

MOLM14 = test system: MOLM14
How it was run: as §1

OCI-AML2 = test system: OCI-AML2
How it was run: as §1

| SMILES | cell viability (K562; SRSF2 genotype: SRSF2 P95H/wt) | cell viability (K562; SRSF2 genotype: SRSF2 wt/wt) [%] | cell viability (MARIMO; SRSF2 genotype: SRSF2 P95H/wt) [%] | cell viability (MARIMO; SRSF2 genotype: SRSF2 wt/wt) [%] | cell viability (MOLM14; SRSF2 genotype: SRSF2 P95H/wt) [%] | cell viability (MOLM14; SRSF2 genotype: SRSF2 wt/wt) [%] | cell viability (OCI-AML2; SRSF2 genotype: P95H/wt) [%] | cell viability (OCI-AML2; SRSF2 genotype: wt/wt) [%] |
| --- | --- | --- | --- | --- | --- | --- | --- | --- |
| CN(C)CCC=C1c2ccccc2CCc2ccccc21 [Amitriptyline HCl] | 83.3% and 90.4% | 88.2 | 77.1 | 83 | 79 | 89.7 | 80.7 | 89.2 |
| Cc1nc(Nc2ncc(C(=O)Nc3c(C)cccc3Cl)s2)cc(N2CCN(CCO)CC2)n1 [Dasatinib] | 21.5% and 39.8% | 27.1 | 68.1 | 61.3 | 40.3 | 35.1 | 31.8 | 40.6 |
| CNC(=C[N+](=O)[O-])NCCSCc1ccc(CN(C)C)o1 [Ranitidine Hydrochloride] | 108% and 98.4% | 102 | 99.9 | 106 | 103 | 103 | 91 | 105 |
| Nc1nc2cc(-c3ccc4ncc(C(=O)N5CCOCC5)n4c3)ccc2o1 [Serabelisib (INK-1117,MLN-1117,TAK-117)] | 92.2% and 98.4% | 84.2 | 64.5 | 72.4 | 57.7 | 65.2 | 53 | 65.4 |
| CCn1c(-c2nonc2N)nc2c(C#CC(C)(C)O)ncc(OC[C@H]3CCCNC3)c21 | 87.1% and 95.7% | 79.5 | 73 | 72.3 | 59.2 | 47.1 | 53.9 | 57.1 |
| C[C@H]1[C@H](C)CC[C@]2(C(=O)O)CC[C@]3(C)C(=CC[C@@H]4[C@@]5(C)C[C@@H](O)[C@H](O)C(C)(C)[C@@H]5CC[C@]43C)[C@H]12 [Corosolic acid] | 94.6% and 95.3% | 93.5 | 94.7 | 107 | 97.3 | 96.1 | 103 | 99.7 |
| Cc1ccc(-n2nc(C(C)(C)C)cc2NC(=O)Nc2ccc(OCCN3CCOCC3)c3ccccc23)cc1 [BIRB 796 (Doramapimod)] | 80.2% and 83.8% | 92.3 | 81.8 | 104 | 81.4 | 88.1 | 93.7 | 101 |
| O=C(O)c1cn(-c2ccc(F)cc2)c2cc(N3CCNCC3)c(F)cc2c1=O [Sarafloxacin HCl] | 99.7% and 102% | 90.9 | 97.8 | 102 | 103 | 99.5 | 102 | 102 |
| CC(C)c1nc(CN(C)C(=O)N[C@H](C(=O)N[C@@H](Cc2ccccc2)C[C@H](O)[C@H](Cc2ccccc2)NC(=O)OCc2cncs2)C(C)C)cs1 [Ritonavir] | 89.2% and 88.4% | 82.6 | 81.9 | 95 | 81.8 | 88.3 | 102 | 89.3 |
| O=C(O)c1cc(C(F)(F)F)ccc1N1CC[C@H](OCc2ccccn2)C1 | 107% and 109% | 100 | 114 | 113 | 102 | 102 | 106 | 104 |
| N#Cc1c(O)c2c(-c3ccc(-c4ccccc4O)cc3)csc2[nH]c1=O | 102% and 100% | 103 | 99.1 | 103 | 104 | 99 | 93.1 | 101 |
| O=C(c1ccc(OCCCc2c[nH]cn2)cc1)C1CC1 [Ciproxifan Maleate] | 89.3% and 91.3% | 87.7 | 85.2 | 90.4 | 95.9 | 93.9 | 71.8 | 83.4 |
| N#CC(=Cc1ccc(-c2cc(Cl)ccc2Cl)o1)C(=O)Nc1cccc2ncccc12 | 101% and 104% | 91.8 | 99.1 | 99.8 | 116 | 112 | 88.3 | 92 |
| Nc1nc(N)c2nc(-c3cccc(O)c3)c(-c3cccc(O)c3)nc2n1 | 95% and 105% | 88.6 | 111 | 101 | 108 | 107 | 98.5 | 91.4 |
| NNC(=O)c1ccncc1.Nc1ccc(C(=O)O)c(O)c1 [pasiniazid] | 109% and 113% | 114 | 106 | 106 | 101 | 108 | 119 | 93.9 |
| CC(=O)Nc1cccc(-n2c(=O)n(C3CC3)c(=O)c3c(Nc4ccc(I)cc4F)n(C)c(=O)c(C)c32)c1 | 67.7% and 87.2% | 77.8 | 39.6 | 38.5 | 42.3 | 27.1 | 39.8 | 41.6 |
| Cn1c2ccccc2c2c3c(c4c5ccccc5n(CCC#N)c4c21)CNC3=O | 104% and 99.7% | 97.7 | 85.5 | 93.9 | 42.6 | 36.8 | 62.8 | 65.6 |
| COc1cc(N2CCN(C)CC2)ccc1Nc1ncc2c(n1)N(C)c1ccccc1C(=O)N2 | 83.4% and 82.7% | 78.9 | 97.7 | 90.1 | 78.1 | 91.3 | 83.3 | 73.2 |

| SMILES | cell viability (K562; SRSF2 genotype: SRSF2 P95H/wt) | cell viability (K562; SRSF2 genotype: SRSF2 wt/wt) [%] | cell viability (MARIMO; SRSF2 genotype: SRSF2 P95H/wt) [%] | cell viability (MARIMO; SRSF2 genotype: SRSF2 wt/wt) [%] | cell viability (MOLM14; SRSF2 genotype: SRSF2 P95H/wt) [%] | cell viability (MOLM14; SRSF2 genotype: SRSF2 wt/wt) [%] | cell viability (OCI-AML2; SRSF2 genotype: P95H/wt) [%] | cell viability (OCI-AML2; SRSF2 genotype: wt/wt) [%] |
| --- | --- | --- | --- | --- | --- | --- | --- | --- |
| CN[C@@H](C)C(=O)N[C@H](C(=O)N1CCC[C@H]1C(=O)N[C@H](C(=O)NCCCCCCNC(=O)[C@@H](NC(=O)[C@@H]1CCCN1C(=O)[C@@H](NC(=O)[C@H](C)NC)C1CCCCC1)C(c1ccccc1)c1ccccc1)C(c1ccccc1)c1ccccc1)C1CCCCC1 | 0.93% and 3.98% | 3.06 | 29.5 | 8.11 | 0.7 | 0.53 | 4.1 | 9.14 |
| OC[C@H]1O[C@@H](Oc2cc(O)cc(/C=C/c3ccc(O[C@@H]4O[C@H](CO)[C@@H](O)[C@H](O)[C@H]4O)cc3O)c2)[C@H](O)[C@@H](O)[C@@H]1O [Mulberroside A] | 94.5% and 95.1% | 98.2 | 95.3 | 101 | 97.3 | 97.6 | 97.1 | 105 |
| CCn1c(N)c(C(=O)NC)c(=O)c2ccc(C#CC(C)(O)COC)nc21 (stereo not drawn) | 105% and 99.5% | 97.9 | 87.4 | 93.7 | 48.1 | 55.5 | 64.6 | 64.6 |
| C=C(C)[C@@H]1CC[C@]2(C)CC[C@]3(C)[C@H](CC[C@@H]4[C@@]5(C)CC[C@H](O)C(C)(C)[C@@H]5CC[C@]43C)[C@@H]12 [Lupeol] | 106% | 113 | 109 | 108 | 105 | 109 | 108 | 108 |
| O=C(O)C=CCCCCCCCO [Royal jelly acid] | 103% and 104% | 102 | 104 | 105 | 98.5 | 102 | 110 | 112 |
| CN1CCC(=C2c3ccccc3CC(=O)c3sccc32)CC1 [Ketotifen fumarate (Zaditor)] | 104% and 101% | 97.7 | 94.7 | 104 | 94.6 | 101 | 91 | 107 |
| Nc1[nH]cnc2ncnc1-2 [Adenine sulfate] | 108% and 94.6% | 99.3 | 94.7 | 103 | 93.5 | 99.7 | 102 | 112 |
| Nc1nc2c(ncn2[C@@H]2O[C@H](CO)[C@@H](O)[C@H]2O)c(=O)[nH]1 [Guanosine] | 87.3% and 93.1% | 93.2 | 88.2 | 103 | 92.5 | 99.8 | 103 | 97.5 |
| CC(=O)O[C@H]1C(=O)[C@@]2(C)[C@H]([C@H](OC(=O)c3ccccc3)[C@]3(O)C[C@H](OC(=O)[C@H](O)[C@@H](NC(=O)c4ccccc4)c4ccccc4)C(C)=C1C3(C)C)[C@]1(OC(C)=O)CO[C@@H]1C[C@@H]2O [7-Epitaxol] | 19.6% and 30.7% | 26.1 | 7.11 | 4.44 | 8 | 2.61 | 6.19 | 12.1 |
| CC1OC(OC2C(OC3CCC4(C)C(CCC5(C)C4CC=C4C6CC(C)(C)CCC6(C(=O)OC6OC(COC7OC(CO)C(O)C(O)C7O)C(O)C(O)C6O)CCC45C)C3(C)CO)OCC(O)C2O)C(O)C(O)C1O (stereo not drawn) [Dipsacoside B] | 101% and 103% | 104 | 97.5 | 98.2 | 106 | 98.3 | 101 | 103 |
| CCCC1CC(C(=O)NC(C(C)Cl)C2OC(SC)C(O)C(O)C2O)N(C)C1 (stereo not drawn) [Clindamycin alcoholate] | 104% and 98% | 102 | 98.5 | 107 | 103 | 108 | 107 | 98.6 |
| O=c1c2ccccc2nc2n1CCc1c-2[nH]c2ccccc12 [Rutaecarpine (Rutecarpine)] | 103% | 103 | 98.5 | 106 | 101 | 103 | 95.5 | 104 |
| CCOC(=O)n1ccn(C)c1=S [Carbimazole] | 107% and 106% | 113 | 110 | 103 | 103 | 111 | 108 | 97.4 |
| O=c1[nH]nc2c3c(cccc13)N=C(CN1Cc3ccccc3C1)N2 | 69.4% and 77.8% | 66.3 | 93 | 108 | 74.5 | 65.6 | 69.7 | 86.2 |
| O=c1c(-c2ccc(O)cc2)coc2cc(O[C@@H]3O[C@H](CO)[C@@H](O)[C@H](O)[C@H]3O)cc(O)c12 [Genistin (Genistoside)] | 95.5% and 108% | 94.7 | 94.6 | 98 | 89 | 99.7 | 92.1 | 93.4 |
| O=C1CC[C@@H](C(=O)N2CSC[C@H]2C(=O)O)N1 [Pidotimod] | 99.7% and 104% | 101 | 104 | 99.1 | 104 | 104 | 114 | 104 |
| CC1OC(OC2C(OC3CCC4(C)C(CCC5(C)C4CC=C4C6CC(C)(C)CCC6(C(=O)OC6OC(COC7OC(CO)C(O)C(O)C7O)C(O)C(O)C6O)CCC45C)C3(C)CO)OCC(O)C2O)C(O)C(OC2OC(CO)C(O)C(O)C2O)C1O (stereo not drawn) [Macranthoidin A] | 99.3% and 97.9% | 100 | 100 | 102 | 102 | 96.6 | 98 | 105 |
| CC1(C)C2CCC1(C)C(O)C2 (single isomer, unassigned; (-)) [(-)-Borneol] | 103% | 106 | 100 | 109 | 101 | 104 | 109 | 106 |
